SNCA expr inh – SNCA gene expression inhibition; HEK-293 SNCA-luciferase knock-in, luminescence, 24 h; Potency, µM (doses to about 57.2 µM), most hits filed as inhibitors; actives 0.17% (n = 140,000); further: nearly all actives have a fitted effect of over 45% in size
HEK293 viab – cell viability loss counter-screen; HEK-293-SNCA-luc viability, GF-AFC fluorescence, 24 h; Potency, µM (series often up to 57.1 µM), hits mostly cytotoxic; actives 0.12% (n = 150,000); further: nearly all actives have a fitted effect of over 30% in size
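HEK-293-SNCA-luc cells (1500/well) plated 24 h, then exposed 24 h to a dilution series; GF-AFC added 30 min at 37C, fluorescence 405/540 nm; normalised to medium-only and DMSO wells, Hill fit.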
Luciferase inh – blocks purified firefly luciferase enzyme activity; purified P. pyralis luciferase, luminescence, biochemical; Potency, µM (series often up to 115 µM), actives largely listed as inhibitors; actives 2.5% (n = 76,000); AID 1347043; further: nearly all actives have a fitted effect of over 65% in size
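Purified P. pyralis luciferase (10nM final) in 50mM Tris acetate pH 7.5, 10mM Mg acetate, 0.01% Tween-20, 0.05% BSA with 10uM D-luciferin and 10uM ATP. Compounds titrated qHTS. Luminescence imaged on CCD.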
hNpr1 antagonist – blocks ANP-stimulated signaling of human Npr1 receptor | P16066 | HEK293 hNpr1 GloSensor cGMP, ANP-stimulated luminescence | Potency, µM (doses to about 46.3 µM), most hits filed as inhibitors | actives 1.6% (n = 76,000) | AID 1347048; calls by dose curve; further: nearly all actives have a fitted effect of over 60% in size
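Compound pre-incubated 30 min at room temperature on GloSensor-loaded HEK293 cells stably carrying hNpr1 and the pGS-40F cGMP biosensor. Stimulation uses hNppA at 0.1 nM final; luminescence is taken at baseline and 20 min post-agonist.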
HEK293 tox – kills HEK 293 cells. HEK 293 viability, ATP luminescence (CellTiter-Glo), 48-72 h. Potency, µM (titrated, usually from 115 µM), actives largely listed as inhibitors. actives 6.6% (n = 94,000); further: nearly all actives have a fitted effect of over 60% in size
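HEK 293 cells at 250 cells/well were exposed to compounds by pintool transfer for 48 or 72 hr at 37 degree Celsius, 5% CO2. Viability was read as ATP-coupled luminescence with CellTiter-Glo after 10 min at room temperature.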
3T3 cytotox – kills NIH 3T3 cells | NIH 3T3 viability, CellTiter-Glo ATP luminescence, 48-72 h | Potency, µM (doses to about 96.7 µM), most hits filed as inhibitors | actives 4.3% (n = 94,000); further: nearly all actives have a fitted effect of over 55% in size
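Cells were seeded at 400 per well, treated with pin-transferred compound, and kept 48 or 72 hr at 37 °C before CellTiter-Glo addition and luminescence imaging of cellular ATP.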
Each line names hits and unclear results; the compound was inactive in the other large screens; ! = a repeat was not active. Compounds with a hit are over-represented: about 7.2% of the library has one in this group of screens. Unless noted, the call rests on the fitted dose curve; in most records, active means well fitted curve in the direction sought with a large enough effect; inconclusive means small, poorly fitted or top-dose-only effect, or another doubt; inactive means no such curve, though single readings can be large; an effect the other way counts as inactive or inconclusive.

Cc1ccc(-c2nc(C(=O)NCc3ccco3)no2)cc1	Luciferase inh 16µM
COc1cccc(NC(=O)N2CCC(c3cc(-c4cccc(C)c4)n[nH]3)CC2)c1	HEK293 tox inconclusive, 3T3 cytotox 40µM
O=C(NCc1cccc(Br)c1)c1noc(-c2ccc(F)cc2)n1	Luciferase inh inconclusive, HEK293 tox 25µM, 3T3 cytotox 32µM
Cc1nn(-c2ccccc2)c2c1C(C1CC1)N(C1CN(C(=O)NC(C)(C)c3ccccc3)C1)C2=O (stereo unspecified)	HEK293 tox inconclusive, 3T3 cytotox 14µM (no result: SNCA expr inh, HEK293 viab, Luciferase inh, hNpr1 antagonist)
CC1Oc2ccc(NC(=O)c3ccc(Cl)cc3)cc2CN(C(C)C)C1=O (stereo unspecified)	hNpr1 antagonist inconclusive, HEK293 tox inconclusive, 3T3 cytotox 40µM
O=C(NCc1cccs1)C1CCCCN1Cc1ccc(-c2ccsc2)cc1 (stereo unspecified)	SNCA expr inh inconclusive, HEK293 viab inconclusive, HEK293 tox 28µM, 3T3 cytotox 25µM (no result: Luciferase inh, hNpr1 antagonist)
c1cc2c(cc1-c1noc(-c3nc(-c4ccc5c(c4)OCO5)no3)n1)OCO2	none
Cc1noc(C)c1S(=O)(=O)NC1CCc2nn(CC3CC3)c(=O)n2CC1 (stereo unspecified)	none
Cn1ncc2c(C(=O)NCc3cccc(Cl)c3)cc(-c3ccc(Cl)cc3)nc21	none (no result: Luciferase inh, hNpr1 antagonist)
O=C(c1ccc(CC2CCN(C(=O)c3ccccn3)CC2)cc1)N1CCOCC1	HEK293 viab inconclusive
CCCOC(=O)N1CCC(C(=O)Nc2cccc(-c3cccc(F)c3)c2)CC1	hNpr1 antagonist inconclusive, HEK293 tox 45µM, 3T3 cytotox inconclusive
Cc1ccc(N2CC(c3noc(-c4ccc5c(c4)OCO5)n3)CC2=O)cc1 (stereo unspecified)	none
COc1ccc(F)cc1-c1cccc(C(=O)NCCN[S+](=O)([O-])CCC(F)(F)F)c1	HEK293 viab inconclusive, HEK293 tox 79.4µM, 3T3 cytotox inconclusive (no result: Luciferase inh, hNpr1 antagonist)
Cc1ccc(Cl)cc1NC(=O)N1CCC(CN2CCCCCC2)CC1	none (no result: Luciferase inh, hNpr1 antagonist, HEK293 tox, 3T3 cytotox)
Cn1ccc(C(=O)N2CC(COc3ccccc3)C3(C2)CN(c2ccccc2)C3)n1 (stereo unspecified)	HEK293 tox inconclusive, 3T3 cytotox 100µM
COc1cccc(-c2cc(C3CCN(C(=O)NC4CCCC4)CC3)[nH]n2)c1	HEK293 tox inconclusive
O=C(NCc1ccc2c(c1)OCO2)c1ccc(-c2ccc(N3CCSCC3)nc2)cc1	Luciferase inh inconclusive, HEK293 tox inconclusive, 3T3 cytotox inconclusive
O=C(NCc1ccccc1Cl)c1ccc2nnc(-c3ccoc3)n2c1	HEK293 tox 112µM, 3T3 cytotox inconclusive (no result: Luciferase inh, hNpr1 antagonist)
O=C(c1ccccc1)N1Cc2ccccc2CC2(CCCCN2CC2CCNC2)C1 (stereo unspecified)	HEK293 tox 79µM, 3T3 cytotox inconclusive (no result: Luciferase inh, hNpr1 antagonist)
CC1CCCN(C(=O)C2CCCN(c3cnc4nccnc4c3)C2)C1 (stereo unspecified)	none
CC(C)[C@H](CO)Nc1nc(Nc2ccc(C(=O)O)c(Cl)c2)c2ncn(C(C)C)c2n1	SNCA expr inh inconclusive (no result: Luciferase inh, hNpr1 antagonist, HEK293 tox, 3T3 cytotox)
COc1ccc(-c2cc(C(=O)NCc3c(C)cc(C)[nH]c3=O)c3c(c2)N(C(C)C)CCO3)cc1	HEK293 tox 28µM, 3T3 cytotox inconclusive
COCCOC1CCN(C(=O)c2ccc3cc[nH]c3c2)CC1	none
COc1ccccc1-c1ccc2ncn(Cc3ccccc3)c(=O)c2n1	HEK293 tox inconclusive, 3T3 cytotox 7.94µM
COc1ccc(CN2C=C(C(=O)OCc3noc(-c4ccccc4F)n3)C(C)=NS2(=O)=O)cc1	SNCA expr inh inconclusive, HEK293 tox inconclusive, 3T3 cytotox inconclusive
CCn1nc(C)c(C(C)NCc2cccc(OC)c2OCCN2CCOCC2)c1C (stereo unspecified)	none
COCCN1C(=O)CC[C@]2(C(=O)NCc3ccccc3Cl)CCCC[C@@H]12	none
Cc1noc(C)c1-c1cc2c(c(-c3ccc(CO)cc3)c1)C(=O)N(C)C2	HEK293 tox inconclusive, 3T3 cytotox 79µM
O=C1Cc2c(-c3ccccc3OCc3ccccc3)n[nH]c2CN1Cc1ccccc1	HEK293 tox 50.1µM, 3T3 cytotox inconclusive
C=CCn1c(=O)c2cnc(Nc3ccc(N4CCN(C)CC4)cc3)nc2n1-c1cccc(C(C)(C)O)n1	SNCA expr inh 0.48µM, HEK293 viab inconclusive (no result: Luciferase inh, hNpr1 antagonist, HEK293 tox, 3T3 cytotox)
CCO[C@H]1CN(C(=O)c2cc(-c3ccc(OC)cc3)n[nH]2)C[C@@H]1O	none
O=C(Cc1ccccc1)N1CCCC2(CC(c3ccccn3)=NO2)C1 (stereo unspecified)	none (no result: Luciferase inh, hNpr1 antagonist)
Cc1c(-c2ccccc2F)[nH]c2ccc(CNS(=O)(=O)C3CC3)cc12	Luciferase inh inconclusive, hNpr1 antagonist inconclusive, HEK293 tox 35.5µM, 3T3 cytotox inconclusive
Cc1noc2c(NC3CCC(O)CC3)cc(-c3ccc(F)cc3)nc12 (stereo unspecified)	HEK293 tox inconclusive, 3T3 cytotox 22.4µM
CNC(=O)CCn1ncc2cc(OCc3ccccc3-c3ccc(OC)cc3)ccc21	HEK293 tox 100µM, 3T3 cytotox 89µM
CC(=O)N1CCC(NC[C@@H]2C=C(C)[C@H](Cc3nc4ccccc4[nH]3)C[C@H]2C(C)C)CC1	HEK293 viab inconclusive, HEK293 tox 89.1µM, 3T3 cytotox 112µM
O=c1[nH]c(C2CCCN(Cc3cccc(-c4ccsc4)c3)C2)nc2ccc(F)cc12 (stereo unspecified)	HEK293 tox 22µM, 3T3 cytotox 28µM!
CC(=O)N1CCN(C(=O)c2cc(-c3ccccc3C(F)(F)F)nc3c2cnn3C)CC1	none (no result: SNCA expr inh, HEK293 viab, Luciferase inh, hNpr1 antagonist)
O=C(OCc1ccccc1)N1CCC2(CC1)C(=O)NN=C2C1CC1	HEK293 tox 112µM
COc1cccc(CN2Cc3nc(-c4cccc(O)c4)ccc3OCC2=O)c1	HEK293 tox 100µM, 3T3 cytotox inconclusive
COc1cc(NC(=O)c2cnc(-c3ccc(F)cc3)nc2-c2ccncc2)cc(OC)c1	HEK293 tox inconclusive, 3T3 cytotox inconclusive
CN1CCN(CCNC(=O)CCc2ccc3c(c2)CN(S(C)(=O)=O)CCO3)CC1	none
CCOC(=O)C1CCN(C(=O)c2cc(-c3cc(Cl)cc(Cl)c3)c3nncn3n2)CC1	none (no result: Luciferase inh, hNpr1 antagonist)
COc1ccccc1-c1cccc(C(=O)N2CCC[C@H]2C(=O)NCCc2ccc(Cl)cc2)c1	HEK293 tox inconclusive, 3T3 cytotox inconclusive (no result: Luciferase inh, hNpr1 antagonist)
CCOC(=O)c1ccc(N2CCN(C(=O)C3=CC(C)(C)COc4ccc(OC)cc43)CC2)cc1	HEK293 tox 35µM, 3T3 cytotox inconclusive (no result: SNCA expr inh, HEK293 viab, Luciferase inh, hNpr1 antagonist)

Bioassay records from PubChem BioAssay.
